Tau fluor counter = Counterscreen qHTS for Inhibitors of Tau Fibril Formation, Fluorescence Polarization; Potency, µM (titrated, usually from 57.7 µM), inactives show top-dose activity change, negative = decrease; 0.93% of 280,000 active; AID 1463, 2008; tau K18 P301L Alexa594 fluorescence, heparin fibrillization; note: % is set by controls: 0 for no effect and ±100 for the full control effect; nearly all actives have a fitted effect of over 55% in size
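Human tau K18 P301L (15 uM unlabeled, 0.24 uM Alexa 594-labeled) in 100 mM sodium acetate pH 7 with 20 uM heparin, 6 hr at 37 C. ThT 30 uM added, 1 hr ambient; Alexa 594 FP and total fluorescence read at 555/632 nm.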
Tau fibril FP = qHTS for Inhibitors of Tau Fibril Formation, Fluorescence Polarization | K18 P301L tau heparin fibrillization, Alexa594 FP, 6 h | 0.39% of 280,000 active | Potency, µM (top dose mostly 57.7 µM), inactives show top-dose activity, negative = inhibition, hits mostly inhibitors | Microtubule-associated protein tau (Homo sapiens), P10636 | AID 1468, 2008; note: % is set by controls: 0 for no effect and ±100 for the full control effect; nearly all actives have a fitted effect of over 55% in size
Target sequence (P10636 561-689 P618L limits assumed): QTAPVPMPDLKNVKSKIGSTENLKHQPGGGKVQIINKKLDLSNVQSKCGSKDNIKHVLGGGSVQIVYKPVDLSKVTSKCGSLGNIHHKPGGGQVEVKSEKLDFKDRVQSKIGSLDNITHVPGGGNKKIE
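Steps: dispense K18 P301L tau (15 uM plus 0.24 uM Alexa 594 tracer, final) in pH 7 sodium acetate; add compound; add heparin (20 uM final); incubate 6 hr, 37 C; add ThT (30 uM final); after 1 hr ambient, read FP.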
HTT cytoprotect = qHTS Multiplex Assay to Identify Dual Action Probes in a Cell Model of Huntington: Cytoprotection (ATP); Potency, µM (top dose mostly 56.4 µM), for the others: cytoprotection (ATP increase), actives largely listed as activators; 0.14% of 230,000 active; PC12 HTT-Q103 induced, cytoprotection, ATP luminescence, 40 h; note: % of control where 0% means no effect; nearly all actives have a fitted effect of over 45% in size
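PC12 cells stably carrying ecdysone-inducible Htt exon 1 (Q103)–GFP were induced with 100 nM tebufenozide (final) alongside library compounds in a dose series. Cytoprotection was scored as retained ATP by ATPlite luminescence.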
HttQ103 aggreg = qHTS Multiplex Assay to Identify Dual Action Probes in a Cell Model of Huntington: Aggregate Formation (GFP); Potency, µM (highest dose often 46.1 µM), without a hit: top-dose activity change, negative = inhibition, actives largely listed as inhibitors; AID 1688, 2009; PC12 HttQ103-GFP aggregates, Acumen cytometry, 40 h; 1.1% of 220,000 active; note: % is set by controls: 0 for no effect and ±100 for the full control effect; nearly all actives have a fitted effect of over 60% in size
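Steps: seed 1500 PC12 HTTQ103-GFP cells/well; add tebufenozide, 100 nM final; add compound titration; add ATPLite reagent; quantify GFP aggregates by laser scanning cytometry.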
Tau fibril ThT = qHTS for Inhibitors of Tau Fibril Formation, Thioflavin T Binding; 2.1% of 270,000 active; recombinant tau K18 P301L (four-repeat tau fragment), heparin-induced fibrillization, ThT fluorescence; Potency, µM (top dose mostly 57.4 µM), for the others: at the highest dose activity, negative = inhibition, actives largely listed as inhibitors; note: % is set by controls: 0 for no effect and ±100 for the full control effect; nearly all actives have a fitted effect of over 55% in size
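Aggregation was driven by heparin (20 uM final) acting on recombinant tau […] bearing P301L in 100 mM sodium acetate pH 7; fibrils were detected with Thioflavin T.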
* marks the source's active call; other numbers are inactive results; ? = inconclusive; · = no result shown; ! = repeats disagree; [ ] = dose if it differs, or a comment. A selection: hits, their analogues and other compounds. The true share with any hit is near 3.7%. Calls come from the whole dose curve; as a rule, active = well fitted curve in the direction sought with a large enough effect; inconclusive = small, poorly fitted or top-dose-only effect, or another doubt; inactive = no such curve, though single readings can be large; an effect the other way counts as inactive or inconclusive. Potency is the fitted concentration of half-maximal effect.

SMILES | Tau fluor counter | Tau fibril FP | HTT cytoprotect | HttQ103 aggreg | Tau fibril ThT
O=C(NCc1ccco1)c1ccc2c(c1)C(=O)c1ccccc1-2 | -29% | ? | -21% | 12% | 13µM*
O=C1N=C(N2CCOCC2)S/C1=C/c1cc2c(cc1[N+](=O)[O-])OCO2 | ? | ? | 0%[10 µM] | 2%[9.22 µM] | 18µM*
CC[C@]1(O)C[C@H]2CN(CCc3c([nH]c4ccccc34)[C@](C(=O)OC)(c3cc4c(cc3OC)N(C=O)[C@H]3[C@@](O)(C(=O)OC)[C@H](OC(C)=O)[C@@]5(CC)C=CCN6CC[C@]43[C@H]65)C2)C1 | · | · | -77%[1.9 µM] | · | ·
COc1cc(-c2nc3cnccn3c2Nc2ccc3c(c2)OCCO3)ccc1O | ? | 9% | · | ? | ?
CC1=NN(c2ccc([N+](=O)[O-])cc2)C(=O)C1[N+](=O)[O-] (stereo unspecified) | ? | -1% | -149% | · | 13µM*
Cc1cc(C)cc(OCC(=O)NCC2(N(C)C)CCCCC2)c1 | 4% | 5% | · | · | 6%
COc1ccc(Nc2nc(N)c3cc(OC)c(OC)cc3n2)cc1 | 11µM*[quencher] | ? | · | · | ?
CCOC(=O)N1CCc2c(sc3c2C(=O)NC(c2ccc(N(C)C)cc2)N3)C1 (stereo unspecified) | -15% | -19% | · | · | 0.89µM*
Cc1ccc(C(=O)OCn2ncc(Cl)c(Cl)c2=O)cc1 | 2% | 6% | 0% | ? | 4%
S=C1N[C@H](c2ccccc2)N[C@H](c2ccccc2)S1 | · | · | 21%[10 µM] | · | ·
COc1ccc(NC(=O)Nc2ccc(Cc3ccncc3)cc2)c(OC)c1 | 25µM*[quencher] | ? | 0%[10 µM] | -20% | ?
CCOc1cc(/C=N/NC(=O)c2ccc(-c3csc(Nc4ccc(C)cc4)n3)cc2)ccc1OCC(=O)O | ? | 7% | 24%[10 µM] | 20% | 2.8µM*
O=C1c2ccc(Oc3ccc4c(c3)C(=O)N(CCCO)C4=O)cc2C(=O)N1CCCO | -7% | -5% | 0% | 5.6µM* | -1%
COc1ccccc1Nc1ccc(N)cc1 | ? | ? | -14%[10 µM] | -15% | 16µM*
CC(=O)Oc1ccc2oc(/C=C/N(C)C)c([N+](=O)[O-])c2c1 | -16% | 10% | -9% | -3%[9.22 µM] | 28µM*
COc1cc2ncnc(NCc3ccc(C)cc3)c2cc1OC | -14% | -6% | -19%[10 µM] | 35µM* | -1%
Cc1cccc(CS(=O)(=O)c2ncc(Cl)c(C(=O)Nc3nc4ccc(F)cc4s3)n2)c1 | -23% | -9% | · | · | 10µM*
CCOC(=O)/C=C(\C)Sc1cc(O)c2ccccc2c1O | ? | 4.5µM* | -30%[10 µM] | -9%[9.22 µM] | 1.8µM*
C(=C/c1nccc2c1[nH]c1ccccc12)/c1ccc2c(c1)OCO2 | 7.1µM*[quencher] | 7% | -124% | -3% | ?
N[C@@H](Cc1[nH]nc2ccccc12)C(=O)O | · | · | 2%[10 µM] | · | ·
O=c1c2c3nc4ccccc4nc3n(/N=C/c3cccs3)c2ncn1-c1ccccc1 | -10% | 4% | -8%[0.074 µM] | 1.8µM* | ?
COc1ccc(-n2c(=O)c3c4c(sc3n(Cc3ccc(C)cc3C)c2=O)CCC4)c(OC)c1 | -16% | -7% | · | · | -17%
O=C(N/N=C/c1ccc(N2CCCC2)c([N+](=O)[O-])c1)c1cccnc1 | -24% | 5% | ? | -5% | 14µM*
CS[C@]12C(=O)C[C@]3(C)[C@@H](CC[C@@]3(O)C(=O)CO)[C@@H]1CCC1=CC(=O)CC[C@]12C | · | · | -9%[10 µM] | · | ·
COc1ccc(-n2nc(C(=O)c3cccs3)cc(-c3nc4ccccc4[nH]3)c2=N)cc1 | ? | -3% | -11%[1.9 µM] | 11% | 4µM*
SMILES | Tau fluor counter | Tau fibril FP | HTT cytoprotect | HttQ103 aggreg | Tau fibril ThT
CN(C)S(=O)(=O)NCCNC(=O)c1cc(OCC(F)(F)F)ccc1OCC(F)(F)F | 4% | -3% | -49% | -2% | 1%
COc1ccc(-n2cc(C(=O)c3ccccc3O)cn2)cc1 | -26% | -11% | -120% | -26% | ?
FC(F)(F)c1nc(SCc2ccc(Cl)cc2)n[nH]1 | · | · | 3%[10 µM] | · | ·
COc1cccc(CCc2ccccc2OCC(CN(C)C)OC(=O)CCC(=O)O)c1 (stereo unspecified) | · | · | -57% | -30% | ·
Oc1[nH]c2ccccc2c1N=NC(=S)NCC1CCCO1 (stereo unspecified) | 0% | 2% | -7%[10 µM] | -4% | 0%
CCc1nn2c(-c3ccccc3OC)ccnc2c1-c1ccccc1 | -30% | -8% | · | · | ?
CCSc1nc2c(c(=O)n1Cc1ccccc1)SC(C)C2 (stereo unspecified) | -5% | -5% | 5% | 28µM* | -9%
CSc1ccccc1N=Cc1nc(-c2ccccc2)oc1O | ? | -11% | -1% | 20% | 20µM*
O=C(Nc1ccc(N2CCCCC2)cc1)c1ccc(F)cc1 | -5% | 11% | -86%[10 µM] | ? | -16%
O=C(Nc1cccnc1)C12CC3CC(CC(C3)C1)C2 | 0% | 9% | -15%[10 µM] | -5%[9.22 µM] | 2%
C=CC1=C(C)C2=NC1=CC1=NC(=CC3=NC(=CC4=NC(=C2)C(C)=C4CCC(=O)O)C(CCC(=O)O)=C3C)C(C=C)=C1C.[Zn] | 14µM*[quencher] | 20µM* | -35%[1.9 µM] | · | 6.3µM*
COc1cccc(C2C3=C(CCCC3=O)Nc3[nH]n(-c4ccccc4)c(=O)c32)c1 (stereo unspecified) | 2% | 9% | -5% | -4% | -2%
COc1cccc(CN2CCCN(Cc3ccc(F)cc3)S2(=O)=O)c1 | -24% | -2% | · | · | -8%
COc1ccc(-n2cc3c(c2-c2cccc(Br)c2)c(=O)n(C)c(=O)n3C)cc1OC | -6% | -10% | · | · | -1%
CCOc1ccc(OCC)c(NC(=O)c2csc3c2CCCC3)c1 | -12% | 4% | · | · | -5%
CN1CCc2c(sc3c2C(=O)NC(c2cn(Cc4ccccc4)c4ccccc24)N3)C1 (stereo unspecified) | -25% | ? | 1%[10 µM] | ? | 18µM*
CCOc1ccc(-n2nc(CO)c(C(=O)NCc3ccccn3)n2)cc1 | -5% | 0% | · | · | ?
Cc1occc1C(=O)N=Nc1c(O)n(C)c2ccccc12 | 5% | -4% | -23%[10 µM] | -11% | ?
C=C(C)COc1ccc(-c2nc(N)ncc2-c2ccc(OC)cc2)c(O)c1 | ? | -10% | 21%[10 µM] | ? | ?
CCc1ccc(NS(=O)(=O)c2ccc3[nH]cc(C(=O)NCC4CCCO4)c(=O)c3c2)cc1 (stereo unspecified) | ? | ? | -15% | -25% | ?
Cc1ccc2cc(C(c3nnnn3Cc3ccccc3)N3CCc4ccccc43)c(=O)[nH]c2c1 (stereo unspecified) | -26% | -1% | -21% | ? | ?
CCOC(=O)Cc1csc(NC(=O)c2sc3nc4c(C)cc(C)cc4cc3c2N)n1 | ? | 3% | -17%[10 µM] | ? | 16µM*
O=C1c2ccccc2-n2c1nc1ccccc1c2=O | -24% | 4% | -168% | 11µM* | ?

Screens (PubChem BioAssay)
